Experimental data reported in PubChem BioAssay (NCI).
About 79,000 compounds went through this panel and 15% of them were active in at least one assay; those are over-represented in the sample as a whole. Values without a mark were called inactive. The source made the active and inactive calls. No stated cut-off is given here; in the data, active means growth inhibition above about 70%; inactive means the rest.

Columns and labels:
[1] = NCI Yeast Anticancer Drug Screen. Data for the rad50 strain (AID 155);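 further: 0% = growth of vehicle-only cultures of the same strain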; conditions: S. cerevisiae rad50 strain growth inhibition, stronger effect = higher value
Method in brief: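 Yeast carrying a defined DNA repair defect were exposed to test compounds, and growth was compared with vehicle-treated controls to give percent inhibition.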

[2] = NCI Yeast Anticancer Drug Screen. Data for the mec2-1 strain (AID 157); conditions: S. cerevisiae mec2-1 strain, stronger effect = higher value
Method in brief: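 Vehicle-treated cultures served as reference for growth inhibition of compound-exposed mec2-1 yeast.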

[3] = NCI Yeast Anticancer Drug Screen. Data for the sgs1 mgt1 strain (AID 161);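 further: 0% = growth of cultures given vehicle only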; conditions: S. cerevisiae sgs1 mgt1 strain, stronger effect = higher value
Method in brief: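 Mutant yeast exposed to compound; growth scored against vehicle-only wells.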

[4] = NCI Yeast Anticancer Drug Screen. Data for the cln2 rad14 strain (AID 165);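 further: 0% = growth equal to vehicle treated cultures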; conditions: S. cerevisiae cln2 rad14 strain, stronger effect = higher value
Method in brief: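 Each compound was tested on cln2 rad14 yeast. Inhibition of growth was calculated against vehicle-exposed controls.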

[5] = NCI Yeast Anticancer Drug Screen. Data for the bub3 strain (AID 167); conditions: S. cerevisiae bub3 mutant strain, stronger effect = higher value
Method in brief: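 Compounds were applied to a genetically altered yeast strain carrying a cell-cycle control defect. Growth inhibition was scored against vehicle-treated controls.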

[6] = NCI Yeast Anticancer Drug Screen. Data for the mlh1 rad18 strain (AID 175); conditions: S. cerevisiae mlh1 rad18 strain growth inhibition, stronger effect = higher value
Method in brief: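 Vehicle-treated cultures served as the reference for growth inhibition in a yeast strain carrying DNA damage repair alterations exposed to each compound.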

[7] = at 5.0 µM (retest, dose inferred, filed as 0.5)
[8] = at 50.0 µM (retest, dose inferred, filed as 5.0)

Structure (SMILES) | growth inhibition [1, 7] | growth inhibition [1, 8] | growth inhibition ([1]; at 50.0 µM) | growth inhibition [2, 7] | growth inhibition [2, 8] | growth inhibition ([2]; at 50.0 µM) | growth inhibition [3, 7] | growth inhibition [3, 8] | growth inhibition ([3]; at 50.0 µM) | growth inhibition [4, 7] | growth inhibition [4, 8] | growth inhibition ([4]; at 50.0 µM) | growth inhibition [5, 7] | growth inhibition [5, 8] | growth inhibition ([5]; at 50.0 µM) | growth inhibition [6, 7] | growth inhibition [6, 8] | growth inhibition ([6]; at 50.0 µM)
O=S(=O)(/C=C/c1cccnc1)/C=C/c1cccnc1 | 0% | 2% | -14.1% | 0% | -3% | -1.65% | 1% | 6% | 5.3% | 3% | 10% | 82.8% (active) | -2% | 3% | 20.8% | -4% | -1% | 1.25%
O=C1C=CC(Nc2cccc([N+](=O)[O-])c2)C1Nc1cccc([N+](=O)[O-])c1 (stereo unspecified) | -21% | -16% | 92.3% (active) | 16% | -9% | 89.2% (active) | -11% | -11% | 91.5% (active) | -8% | -24% | 90.7% (active) | 19% | -4% | 90.7% (active) | -29% | -19% | 91.7% (active)
COc1ccc2c(c1)CCc1c(CO)c(COC(=O)NC(C)C)n(C)c1-2 | 87% (active) | 90% (active) | 95.8% (active) | 98% (active) | 91% (active) | 97.7% (active) | 96% (active) | 92% (active) | 96.5% (active) | 3% | 85% (active) | 93.5% (active) | 5% | 40% | 79.3% (active) | 59% | 93% (active) | 88.8% (active)
O=C(OCc1ccc2c(c1)OCO2)c1ccc(Cl)cc1 | 19% | 23% | -0.55% | -4% | 68% | -4.55% | 9% | 46% | -6.3% | -43% | -7% | 0.05% | -1% | 61% | 13.9% | 4% | 57% | -19.6%
CCCCCCCCCCCCCCCCCCOC(=O)C(N)CCCCN (stereo unspecified) | 2% | 98% (active) | 98.3% (active) | -3% | 97% (active) | 98.8% (active) | 3% | 97% (active) | 50.5% | -7% | 87% (active) | 96.7% (active) | -7% | 96% (active) | 98.2% (active) | -5% | 96% (active) | 98.3% (active)
C/C(=N\NC(=S)Nc1ccc(C)cc1)c1nc2ncccc2[nH]1 | -9% | 84% (active) | 73.8% (active) | -6% | 88% (active) | 66.2% | 0% | 84% (active) | 66.3% | -36% | 91% (active) | 64.5% | -21% | 97% (active) | 71.5% (active) | 4% | 91% (active) | 50.9%
CS(=O)(=O)c1nnnn1-c1ccccc1 | -21% | 93% (active) | 99.2% (active) | -24% | 97% (active) | 99.5% (active) | -18% | 96% (active) | 99% (active) | -49% | 94% (active) | 97.3% (active) | -34% | 95% (active) | 99.4% (active) | -62% | 96% (active) | 99.5% (active)
ClC1=C(Cl)C(Cl)(Cl)C(Cl)(Cl)C1(Cl)Cl | 55% | 7% | 99.7% (active) | 49% | 99% (active) | 99.5% (active) | 59% | 62% | 99.7% (active) | 31% | 98% (active) | 98% (active) | 41% | 98% (active) | 99.4% (active) | 84% (active) | 99% (active) | 99.2% (active)
CC(Cc1ccccc1)N1C(=O)C=CC1=O (stereo unspecified) | 45% | 98% (active) | 91.8% (active) | 92% (active) | 99% (active) | 93.5% (active) | 20% | 50% | 93.8% (active) | 77% (active) | 98% (active) | 91.5% (active) | 76% (active) | 99% (active) | 92.2% (active) | 47% | 98% (active) | 91.8% (active)
CS(=O)(=O)OCCN(CCOS(C)(=O)=O)c1ccc(C=Nc2ccc(-c3csc(-c4ccc(Br)cc4)n3)cc2)cc1 | 33% | 95% (active) | 94% (active) | 43% | 96% (active) | 97.2% (active) | 18% | 90% (active) | 94.2% (active) | 19% | 92% (active) | 81.2% (active) | -4% | 90% (active) | 74.8% (active) | 60% | 96% (active) | 96% (active)
CCCCNCCC(SSSC(CCNCCCC)c1ccc(Cl)cc1)c1ccc(Cl)cc1 (stereo unspecified) | 26% | 97% (active) | 95.2% (active) | -74% | 98% (active) | 52.5% | 20% | 99% (active) | 98.4% (active) | 17% | 97% (active) | 20.1% | 25% | 98% (active) | 52.2% | 26% | 98% (active) | 97.7% (active)
O=C1CCCCC1Sc1ccc(Cl)cc1 (stereo unspecified) | 1% | 94% (active) | 91.2% (active) | 2% | 95% (active) | 91.1% (active) | 2% | 87% (active) | 96.3% (active) | -4% | 76% (active) | 76.1% (active) | 3% | 96% (active) | 85.2% (active) | 2% | 94% (active) | 87.5% (active)
